Test [1] is described as follows: CCTE_Shafer_MEA_acute_burst_duration_mean: CCTE's Neural Acute Assay for Mean Burst Duration, Shafer Lab (AID 2284014; active means hit-call score of the fitted dose curve at least 0.9, where 1 is the maximum; inactive means score below 0.9;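 further: hits are decreases in mean burst duration relative to DMSO controls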). In short, it runs like this:
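Acute exposure of mature rat cortical networks (DIV 13 or 15) grown on microelectrode arrays to 0.03-40 uM compound. Mean burst duration compared with the 40-min pre-dose baseline over a 40-min post-dose recording at 37 C.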

Test [2] in a line: CCTE_Shafer_MEA_acute_interburst_interval_mean: CCTE's Neural Acute Assay for Mean Interburst Interval, Shafer Lab (AID 2284016; active means hit-call score of the fitted dose curve at least 0.9, where 1 is the maximum; inactive means score below 0.9;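 further: percent change of mean interburst interval versus each well's own pre-dose baseline; curves fitted for decrease in interburst interval relative to DMSO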). A digest of the protocol:
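MEA recording of spontaneous network bursting in primary rat cortical cultures; mean interburst interval was compared before and after a 40-min compound exposure (0.03-40 uM) and expressed as percent change, relative to DMSO.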

Test [3] in a line: CCTE_Shafer_MEA_acute_burst_percentage_mean: CCTE's Neural Acute Assay for Percentage of Spikes in a Burst, Shafer Lab (AID 2284017; active means hit-call score of the fitted dose curve at least 0.9, where 1 is the maximum; inactive means score below 0.9;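 on AC50: curve fitted for loss of signal so potency reflects decreased burst percentage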). A digest of the protocol: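 Compounds were tested at 0.03-40 uM on primary rat cortical neuron networks grown over microelectrodes, with at least three wells per compound. Spontaneous firing was recorded for 40 min before and 40 min after dosing, and the change in burst percentage was computed per well.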

Test [4] in a line: CCTE_Shafer_MEA_acute_burst_percentage_std: CCTE's Neural Acute Assay for Standard Deviation of Burst Percentage, Shafer Lab (AID 2284018; active means hit-call score of the fitted dose curve at least 0.9, where 1 is the maximum; inactive means score below 0.9;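 further: fitted in the negative direction so actives lower burst percentage SD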). A digest of the protocol: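 Primary rat cortical neurons on 16-electrode MEA wells were recorded 40 min at baseline (DIV 13 or 15), then 40 min after compound (0.03-40 uM), at 37 C. Well value is SD across electrodes of spikes-in-bursts/total spikes; endpoint is percent change, DMSO-referenced.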

Test [5] in a line: CCTE_Shafer_MEA_acute_per_network_burst_spike_number_mean: CCTE's Neural Acute Assay for Average Number of Spikes in a Network Burst, Shafer Lab (AID 2284019; active means hit-call score of the fitted dose curve at least 0.9, where 1 is the maximum; inactive means score below 0.9). A digest of the protocol:
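Acute exposure of rat primary cortical networks (DIV 13/15) on MEAs; adaptive spike detection at 8x rms noise, 37 C. Percent change in spikes per network burst after 40 min with compound (0.03-40 uM), negative direction vs DMSO.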

A short description of test [6]: CCTE_Shafer_MEA_acute_per_network_burst_spike_number_std: CCTE's Neural Acute Assay for Standard Deviation of Number of Spikes in a Network Burst, Shafer Lab (AID 2284020; active means hit-call score of the fitted dose curve at least 0.9, where 1 is the maximum; inactive means score below 0.9;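 further: fitted for decrease in spike-number SD versus DMSO so actives lower it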). A digest of the protocol: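 Acute MEA exposure, rat cortical neurons, 0.03-40 uM. Per-well % change versus own baseline; DMSO as negative control.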
A short description of test [7]: CCTE_Shafer_MEA_acute_per_network_burst_electrodes_number_mean: CCTE's Neural Acute Assay for Mean Number of Electrodes in a Network Burst, Shafer Lab (AID 2284021; active means hit-call score of the fitted dose curve at least 0.9, where 1 is the maximum; inactive means score below 0.9;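 further: curves fitted for decreases only so hits reduce electrodes per burst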). A digest of the protocol: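 Primary rat cortical networks, mwMEA, 37 C. 20 min stabilization, 40 min baseline, compound 0.03-40 uM, 40 min re-record. Wells need >=10 active electrodes; percent change per well, negative fitting direction.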

Test [8] in a line: CCTE_Shafer_MEA_acute_network_burst_percentage: CCTE's Neural Acute Assay for Percentage of Network Bursts, Shafer Lab (AID 2284022; active means hit-call score of the fitted dose curve at least 0.9, where 1 is the maximum; inactive means score below 0.9;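 further: curves fitted for loss so actives lower network burst percentage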). In short, it runs like this:
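Readout is the fraction of spikes falling in network bursts, expressed as per-well percent change from a 40-min pre-exposure baseline. Primary rat cortical neurons on MEA were exposed to 0.03-40 uM compound on DIV 13 or 15 and recorded for 40 min at 37 C.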

A short description of test [9]: CCTE_Shafer_MEA_acute_cross_correlation_area: CCTE's Neural Acute Assay for Area of Cross Correlation, Shafer Lab (AID 2284024; active means hit-call score of the fitted dose curve at least 0.9, where 1 is the maximum; inactive means score below 0.9;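 further: rat primary cortical neuron networks on 48-well MEA at DIV 13 or 15 with 40 min exposure; area under pooled inter-electrode spike cross-correlation near zero lag as percent change from own baseline; curves fitted for loss of cross-correlation area so actives lower synchrony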). In short, it runs like this:
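Plates equilibrated 20 min at 37 C, then 40 min baseline was recorded, compound was added (0.03-40 uM), and a further 40 min was recorded. Wells needed ≥10 active electrodes (≥5 spikes/min) on exposure day.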

Test [10] in a line: CCTE_Shafer_MEA_acute_cross_correlation_HWHM: CCTE's Neural Acute Assay for Cross Correlation at Half Width at Half Maximum, Shafer Lab (AID 2284026; active means hit-call score of the fitted dose curve at least 0.9, where 1 is the maximum; inactive means score below 0.9;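 further: percent change per well from pre-dose baseline in spike cross-correlogram half width; hits are a decrease in cross-correlogram half width relative to DMSO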). In short, it runs like this: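 Rat cortical neuron cultures on microelectrode arrays were equilibrated 20 min at 37 C, recorded 40 min at baseline, then 40 min after compound addition (0.03-40 uM, ≥3 wells). Spikes were detected at 8x rms noise after 300-5000 Hz band-pass filtering.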

Test [11] can be described thus: CCTE_Shafer_MEA_acute_synchrony_index: CCTE's Neural Acute Assay for Synchrony, Shafer Lab (AID 2284027; active means hit-call score of the fitted dose curve at least 0.9, where 1 is the maximum; inactive means score below 0.9;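 further: network synchrony index of spontaneous spiking in primary rat cortical neurons on MEAs; fitted for loss of signal so actives lower synchrony relative to DMSO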). In short, it runs like this:
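Rat cortical cultures, DIV 13/15; spikes detected at 8x rms noise, 300-5000 Hz band-pass. Compound 0.03-40 uM, ≥3 wells; 40-min pre- and post-exposure recordings, 37 C. Readout: % change in synchrony index; loss-of-signal fit vs DMSO.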

The nature of test [12]: CCTE_Shafer_MEA_dev_firing_rate_mean: CCTE's Neural Network Formation Assay for Mean Firing Rate, Shafer Lab (AID 2284031; active means hit-call score of the fitted dose curve at least 0.9, where 1 is the maximum; inactive means score below 0.9;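 on AC50: curve fitted for loss of firing so AC50 reflects decreased mean firing rate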). In short, it runs like this:
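Read-out: spike count/recording length, averaged over active electrodes, then AUC across days 5, 7, 9, 12. Rat cortical cultures on MEA; continuous 12-day exposure, media and treatment renewed DIV 5, 9; DMSO baseline.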

A short description of test [13]: CCTE_Shafer_MEA_dev_per_burst_spike_percent: CCTE's Neural Network Formation Assay for Percent of Spikes in a Burst, Shafer Lab (AID 2284032; active means hit-call score of the fitted dose curve at least 0.9, where 1 is the maximum; inactive means score below 0.9). In short, it runs like this:
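Value is trapezoidal AUC over recordings on days 5, 7, 9 and 12 of the well-mean fraction of spikes falling in single-electrode bursts; rat cortical cultures exposed continuously from plating, treatment renewed DIV 5 and 9, fitted downward against DMSO.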

The nature of test [14]: CCTE_Deisenroth_AIME_384WELL_CTox_Active: Cytotoxicity Assessment (CTOX) in CCTE's 384-well Estrogen Receptor Transactivation Assay with AIME metabolic competence (metabolism positive), Deisenroth Lab (AID 2284037).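 Further: chemicals first conditioned 2 h by alginate-bound induced rat liver S9 before cells; activity means signal loss indicating cell death.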 A digest of the protocol:
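VM7Luc4E2 breast cells received medium pre-incubated 2 h with chemical over alginate microspheres holding induced male Sprague Dawley rat liver S9; viability read 24 h later by protease-substrate fluorescence. Loss of signal, bidirectional fit, 0.002–200 uM.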

Test [15] has as its target Estrogen receptor (Homo sapiens) (UniProt P03372). Briefly: CCTE_Deisenroth_AIME_384WELL_LUC_Inactive: CCTE's 384-well Estrogen Receptor Transactivation Assay without AIME metabolic competence (ERTA luciferase; metabolism negative), Deisenroth Lab (AID 2284038).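 Further: hits raise estrogen receptor luciferase signal so potencies reflect agonists.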 A digest of the protocol: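 Metabolism-negative mode: AIME lids stamped in alginate-water, no hepatic S9. 2 h chemical incubation → medium onto VM7Luc4E2 ERTA, 24 h. Readout luciferase luminescence; gain-of-signal fit vs 17beta-estradiol. Conc. 0.002 - 200 uM.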

Test [16] shares this target. The experiment in a line: CCTE_Deisenroth_AIME_384WELL_LUC_Active: CCTE's 384-well Estrogen Receptor Transactivation Assay with AIME metabolic competence (ERTA luciferase; metabolism positive), Deisenroth Lab (AID 2284030). A digest of the protocol:
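AIME metabolism-positive mode: chemicals 0.002 - 200 uM, 2 h with alginate-bound PB/BNF-induced rat S9 → medium to VM7Luc4E2 ERTA, 24 h → luciferase. Positive fit vs 17beta-estradiol; n=4 typical.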

Several values for one entry are separate records, joined by “and”; a condition that tells them apart may be missing. Equal values may be shown once. Inconclusive results are not listed. Activity calls are given as the source filed them. How the source made its calls, unless noted: active means hit-call score of the fitted dose curve at least 0.9, where 1 is the maximum; inconclusive means response in the unintended direction; inactive means score below 0.9.

In PubChem BioAssay (EPA / NIEHS) one finds outcome and AC50 data, which are given here for 27 molecules.

Estrogen receptor (Homo sapiens), sequence (P03372 whole entry, looked up): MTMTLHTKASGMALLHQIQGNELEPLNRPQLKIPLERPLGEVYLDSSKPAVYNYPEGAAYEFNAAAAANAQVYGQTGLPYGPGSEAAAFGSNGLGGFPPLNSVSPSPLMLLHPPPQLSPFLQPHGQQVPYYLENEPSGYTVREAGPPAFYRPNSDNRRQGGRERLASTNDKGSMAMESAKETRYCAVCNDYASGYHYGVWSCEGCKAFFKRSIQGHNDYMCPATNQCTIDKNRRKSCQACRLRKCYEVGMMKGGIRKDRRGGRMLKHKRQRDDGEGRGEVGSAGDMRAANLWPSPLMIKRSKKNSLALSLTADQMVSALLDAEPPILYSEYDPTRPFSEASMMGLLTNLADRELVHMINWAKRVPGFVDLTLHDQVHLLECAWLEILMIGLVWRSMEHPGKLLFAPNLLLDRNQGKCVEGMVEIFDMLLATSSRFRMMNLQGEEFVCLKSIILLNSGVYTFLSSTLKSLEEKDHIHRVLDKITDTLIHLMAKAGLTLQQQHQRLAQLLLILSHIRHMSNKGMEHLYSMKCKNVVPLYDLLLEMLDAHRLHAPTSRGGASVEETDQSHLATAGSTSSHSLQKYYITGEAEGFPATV

Usually AC50 stands for the midpoint of the concentration-response curve, whichever way the signal moves. Regarding `CCCCCCCCc1ccc(O)cc1`, the molecule was classed as inactive in [1], in test [5], in test [6], in test [7] and in [9]. Also, the AC50 is 5 µM (active) in [2]; 12.7 µM (active) in [3]; 20 µM (active) in [4]; 3.39 µM (active) in [8]; 9.18 µM (active) in test [10]; 20 µM (active) in test [11].

Regarding `ClC1(Cl)C2(Cl)C3(Cl)C4(Cl)C(Cl)(Cl)C5(Cl)C3(Cl)C1(Cl)C5(Cl)C24Cl` (stereo unspecified), the call in test [1], in test [2], in [3], in test [4], in test [5] and in [6] was inactive. The outcome in test [7], in test [8], in test [9], in test [10], in test [11] and in test [12] was inactive. Besides, in test [13], the concentration at half-maximal activity (AC50) was 3.9 µM (active).

With `COP(=O)(OC)O/C(=C\Cl)c1cc(Cl)c(Cl)cc1Cl`, the result in test [12], in test [13] and in test [15] was inactive. The AC50 in [14] is 100 µM (active).

As to `NNC(=S)NN`, the result in [16], in [14] and in [15] was inactive.

Consider `COc1ccc(C=O)cc1`, for which the outcome in test [16], in test [14] and in test [15] was inactive.

Consider `C=C(C)C#N`, for which the call in test [16], in [14] and in [15] was inactive.

In the case of `CC(=O)C=C(C)C`, the outcome in test [16], in test [14] and in [15] was inactive.

Regarding `Cc1ccc(N)cc1Cl`, the molecule was called inactive in test [16], in [14] and in test [15].

Turning to `O=S(=O)(c1ccc(Cl)cc1)c1ccc(Cl)cc1`, the outcome in test [16] and in [15] was inactive.

As to `O=C1CCCN1`, the outcome in test [16], in test [14] and in [15] was inactive.

On to `c1cc[c]([Hg][c]2ccccc2)cc1`, for which the molecule was classed as inactive in test [15].

In the case of `CNC(=O)O/N=C/C(C)(C)S(C)=O` (stereo unspecified), the molecule was classed as inactive in [16] and in test [15].

With `CC(C)OC(=O)Nc1ccccc1`, the values for the AC50 in [16] and in test [15] were 17 µM (active) and 17.4 µM (active), respectively.

Take `Cn1sc(Cl)cc1=O`: the half-maximal activity concentration (AC50) is 8.69 µM (active) in test [12] and 4.02 µM (active) in [13].

For `CCCCCCCCSC(=O)Oc1cc(Cl)nnc1-c1ccccc1`, the result in test [16], in test [14] and in test [15] was inactive.

Turning to `CC(=O)c1cc(C(C)(C)C)cc2c1CCC2(C)C`, the molecule was classed as inactive in [16], in test [14] and in [15].

For the molecule `CCOC(=O)Nc1cccc(OC(=O)Nc2ccccc2)c1`, the outcome in [16] and in [15] was inactive.

In the case of `CC1(C)CCC(Cc2ccc(Cl)cc2)C1(O)Cn1cncn1` (stereo unspecified), the AC50 in test [14] was 120 µM (active).

Consider `O=C(O)C(F)(F)C(F)(F)C(F)(F)C(F)(F)C(F)(F)C(F)(F)F`, for which the call in [12] and in test [13] was inactive.

With `COP(=O)(OC)OC`, the outcome in [16] and in test [15] was inactive.

For `Oc1cccc2cccnc12`, in [14], the result was inactive.

For the molecule `CCOP(=S)(OCC)Oc1nc(Cl)c(Cl)cc1Cl`, the concentration at half-maximal activity (AC50) in test [12] was 13.3 µM (active) and 2.98 µM (active) and 12 µM (active); in test [13] it was 23.3 µM (active) and 15 µM (active) and 21.4 µM (active).

Consider `O=C1C(Cl)=C(Cl)C(=O)c2ccccc21`, for which, in [14], the AC50 is 163 µM (active).

Consider `OCC(O)CCl` (stereo unspecified), for which the AC50 in test [16] is 0.555 µM (active); in test [15], 0.124 µM (active). Also, the call in [14] was inactive.

On to `C[C@@H]1C[C@@H]([C@H](O)CC2CC(=O)NC(=O)C2)C(=O)[C@@H](C)C1`, for which the AC50 in test [14] was 28.5 µM (active).

Turning to `[O-][Cl+2]([O-])O`, the molecule was called inactive in test [16] and in test [15].

Take `ClC(Cl)=C(Cl)C(Cl)=C(Cl)Cl`: the call in test [16], in [14] and in test [15] was inactive.
